Unmarked numbers belong to inactive results. Results filed as inconclusive are left out. The source made the active and inactive calls. Unless noted, the call rests on the fitted dose curve; in most records, active means well fitted curve in the direction sought with a large enough effect; inconclusive means small, poorly fitted or top-dose-only effect, or another doubt; inactive means no such curve, though single readings can be large; an effect the other way counts as inactive or inconclusive.

The nature of assay [1]: AP1 Signaling Pathway (AID 357; active means well fitted curve in either direction with a large enough effect, not every such curve was filed as active;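 further: ME-180 reporter cells stimulated with EGF at its EC50 level; on the % scale 0 is the no-effect control and ±100 the full control effect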). The conditions noted are these: ME-180 AP-1-bla reporter, EGF-induced, beta-lactamase ratio, 5 h; at 7.69 µM (top of the series) unless noted. Put shortly: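 Modulation of EGF-driven AP-1 transcription was assessed with a beta-lactamase reporter in ME-180 cells. Compound and EC50 EGF were co-incubated 5 hours at 37 °C before 2.5-hour CCF4 loading at room temperature and dual-emission reading.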

Assay [2] has as its target Cytochrome P450 1A2 (Homo sapiens) (UniProt P05177). As to the kind of experiment: p450-cyp1a2 (AID 410; calls by dose curve; further: potency means the concentration at half of the fitted maximal effect;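 on activity change, negative = inhibition: -100% = full effect of reference inhibitor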). Put shortly:
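20nM CYP1A2, 100uM Luciferin-ME (=Km), 100mM KPO4; cpd 10 min RT; +NADPH regen, 60 min RT; stop/detect 20 min; luminescence. Normalized to furafylline 57 uM = full inhibition.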

The nature of assay [3]: NFAT Signaling Pathway (AID 444; active means well fitted curve in either direction with a large enough effect, not every such curve was filed as active;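 further: carbachol stimulus at about its EC50 of 1 µM final; on the % scale 0 is the no-effect control and ±100 the full control effect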). The conditions noted are these: Jurkat NFAT-bla M1, carbachol, beta-lactamase ratio, 5 h; at 7.69 µM (top of the series) unless noted. Put shortly:
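Read-out: CCF4 FRET ratio (460 nm/530 nm) after 1 h RT dye loading, used for %activity and AC50 from titration series. Cells: Jurkat NFAT-β-lactamase/M1 line, treated with compound plus 1 uM carbachol for 5 h, 37 °C.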

A short description of assay [4]: Stat Signaling Pathway (AID 446; active means well fitted curve in either direction with a large enough effect, not every such curve was filed as active;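 further: ME-180 cervical cancer cells given 40 pM IL-6 alongside compound; SIE-controlled beta-lactamase reporter measured as 460/530 nm FRET emission ratio; on the % scale 0 is the no-effect control and ±100 the full control effect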). Conditions: ME-180 (cervical carcinoma) SIE beta-lactamase reporter, IL-6 stimulated, 5 h; at 7.69 µM (top of the series) unless noted. An outline of the steps: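 Compound effects on IL-6-induced STAT reporter activity were measured in ME-180 cells. After overnight culture, cells were co-treated with 40 pM IL-6 for 5 hrs before beta-lactamase substrate loading at room temperature.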

The target of assay [5] is Glucocorticoid receptor (Homo sapiens) (UniProt P04150). The experiment in a line: GR-GFP Redistribution (AID 450;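 active means compounds whose dose series gives a full or clear partial fitted curve of increased nuclear translocation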; further: potency means the concentration at half of the fitted maximal effect). The conditions noted are these: U2OS GR-GFP nuclear translocation, laser cytometry, 2 h.
Assay [6] shares this target. As to the kind of experiment: GR-EFC Redistribution (AID 451; calls by dose curve; further: potency means the concentration at half of the fitted maximal effect). Conditions: CHO-K1 GR-EFC translocation, beta-gal luminescence, 2 h. An outline of the steps: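 Translocation of GR-ED fusion to nuclear EA restores b-gal, read by luminescence after 1 h room-temperature detection. Engineered CHO-K1 biosensor cells, 1,000/well, exposed 2 h at 37 C to titrations up to 46 uM final.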

Assay [7] has as its target Mitogen-activated protein kinase 10 (Mus musculus) (UniProt Q61831). As to the kind of experiment: JNK3 AlphaScreen Assay (AID 530; active means well fitted curve in either direction with a large enough effect, not every such curve was filed as active;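 further: kinase came from lysate of stimulated human HepG2 cells; signal reports phosphorylation of biotinylated GST-cJun 1-79 at Ser73 with 10 µM ATP; on the % scale 0 is the no-effect control and ±100 the full control effect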). An outline of the steps:
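Kinase buffer: 20 mM Tris-HCl pH 7.6, 10 mM MgCl2, 1 mM DTT, 0.1 mM Na3VO4, 0.01% Tween-20; ATP 10 uM. Substrate biotin-GST-cJun(1-79), enzyme from activated HepG2 lysates. Detection by Ser73 phospho-antibody AlphaScreen.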
In general terms: In Alpha technology, singlet oxygen from a donor bead excites a nearby acceptor bead.

For assay [8], the target named is Muscarinic acetylcholine receptor M1 (Rattus norvegicus) (UniProt P08482). As to the kind of experiment: qHTS Assay for Antagonists of Acetylcholine Muscarinic M1 Receptor: Measurement of IP-One Response (AID 944). Further: nearly all actives have a fitted effect of over 75% in size. An outline of the steps:
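Read-out: HTRF competition between d2-IP1 and Eu-cryptate anti-IP1 antibody, emission 620 and 665 nm. Stimulus was carbachol, EC80 (200 nM), for 30 min in M1-CHO cells (rat receptor), after 10 min compound pre-treatment.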
Background: In qHTS, concentration-response curves come from the screen itself.

The target in assay [9] is Pyruvate kinase (Leishmania mexicana) (UniProt Q27686). As to the kind of experiment: qHTS Validation Assay for Inhibitors of Leishmania Mexicana Pyruvate Kinase (AID 945).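 Further: 0% = DMSO only neutral control wells.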 Put shortly: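 Purified LmPYK (E451W mutant, 0.2 nM) was incubated 1 h at room temperature with 0.5 mM PEP and 0.1 mM ADP in 50 mM imidazole pH 7.2, 50 mM KCl, 7 mM MgCl2; ATP formed was read by PKLight luminescence, normalized to DMSO wells.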

Assay [10] deals with Alpha-galactosidase A (Homo sapiens) (UniProt P06280). The experiment in a line: Counterscreen for Glucocerebrosidase Inhibitors: qHTS Assay for Human alpha-Galactosidase at pH 4.5 (AID 992). Further: 0% is about no effect. Put shortly: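 Citrate buffer pH 4.5, Tween-20 0.005%. Enzyme 2 nM, substrate 80 uM, 20 min RT. Stop pH 10. Fluorescence Ex 365/Em 440. AC50 by Hill fit.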
Assay [11] deals with alpha-glucosidase (Oryza sativa, rice) (UniProt Q653V4). As to the kind of experiment: Counterscreen for Glucocerebrosidase Inhibitors: qHTS Assay for Rice alpha-Glucosidase at pH 5.0 (AID 997).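 Further: 0% = full activity with enzyme and -100% = basal without enzyme.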 Put shortly: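 Endpoint fluorogenic assay at pH 5.0: compounds (0.7 nM to 77 uM) titrated against 4 nM rice enzyme and 400 uM 4-MU-alpha-glucoside for 20 min at room temperature; NaOH/glycine stop, read ex 365/em 440 nm, Hill-fitted AC50.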
On the technique in general: A counterscreen serves to expose hits that act by an unwanted route or on another target.

Assay [12] deals with 3',5'-cyclic-AMP phosphodiesterase 4B (Homo sapiens) (UniProt Q07343). The experiment in a line: qHTS Assay for Inhibitors of PDE-IV (AID 607; active means well fitted activation curve with a large enough effect in the main read-out, with a control signal flat, not every such curve was filed as active; further: % of control where 0% means no effect). Put shortly: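 ACTOne HEK293 cells carry a modified cAMP-gated CNG channel and express endogenous PDE4; plated 1000 cells/well, compounds up to 22.9 uM final. Membrane-potential dye fluorescence (ex 535/em 590) was read; parental cells received 10 uM forskolin + 100 uM RO 20-1724.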

The target in assay [13] is Cytochrome P450 2C19 (Homo sapiens) (UniProt P33261). As to the kind of experiment: qHTS Assay for Inhibitors and Substrates of Cytochrome P450 2C19 (AID 899). Further: potency means the concentration at half of the fitted maximal effect; nearly all actives have a fitted effect of over 60% in size. An outline of the steps: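 5nM enzyme + 10uM Luciferin-H EGE (=KM), 50mM KPO4; cpd pin-transferred, 10 min 37C; NADPH regen, 60 min 37C; stopped w/ luciferin detection reagent, 20 min; luminescence. Normalized to 57uM ketoconazole (AC100).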

Assay [14] can be described thus: qHTS Assay for Identification of Small Molecule Agonists for Thrombopoietin (TPO) Signaling Pathway (AID 917). Further: on the % scale 0 is the no-effect control and ±100 the full control effect. Put shortly: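 First, Ba/F3 cells with human TPO receptor were held overnight without IL-3. Next, compounds and TPO (26 pM final) were added. After 24 hrs at 37 C, luciferase detection reagent was added and luminescence measured following 10 min at room temperature.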

For assay [15], the target named is Pyruvate kinase PKM (Homo sapiens) (UniProt P14618). As to the kind of experiment: qHTS Assay for Activators of Human Muscle Pyruvate Kinase (AID 954; active means well fitted curve in the direction sought with a large enough effect, not every such curve was filed as active;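 further: 0% = uninhibited enzyme and -100% = no enzyme or full thiadiazolimine inhibition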). An outline of the steps: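 A coupled luminescent readout tracked ATP made from ADP by purified PKM2. Final conditions included 0.1 nM enzyme, PEP and ADP at 0.5 and 0.1 mM, pH 7.2 imidazole buffer with BSA, and a one-hour room-temperature reaction.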

Assay [16] concerns the target Cytochrome P450 3A4 (Homo sapiens) (UniProt P08684). The experiment in a line: qHTS Assay for Activators of Cytochrome P450 3A4 (AID 885). Further: nearly all actives have a fitted effect of over 65% in size. Put shortly:
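CYP3A4 activity: Luciferin-PPXE O-dealkylation, 25uM substrate, 200mM KPO4, RT throughout. Read-out is luciferase luminescence; higher values reflect activation.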

In assay [17] the target is Muscarinic acetylcholine receptor M1 (Rattus norvegicus) (UniProt P08482). The experiment in a line: qHTS Assay for Antagonists of Acetylcholine Muscarinic M1 Receptor: Kinetic Measurement of Intracellular Calcium Response (AID 943).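 Further: Fluo-4 calcium signal as peak divided by basal fluorescence over 4 min; nearly all actives have a fitted effect of over 75% in size.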 An outline of the steps:
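Read-out: peak over basal Fluo-4 fluorescence, kinetic at 1 Hz for 4 min after EC80 carbachol (100 nM final). Rat M1-CHO cells, dye loaded 1 h at 37C, compound added 10 min before agonist.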

Assay [18] can be described thus: qHTS Assay for Identification of Small Molecule Antagonists for NFkB Signaling Pathway (AID 895; active means well fitted inhibition curve with a large enough effect in the signal ratio, with a control signal flat, not every such curve was filed as active; the % refers to the signal ratio; further: on the % scale 0 is the no-effect control and ±100 the full control effect). An outline of the steps:
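Beta-lactamase reporter read-out (460 and 530 nm emission ratio, 405 nm excitation, 2 hrs substrate loading RT) after 5 hr stimulation with 10 pM TNF alpha in compound-treated NFkB-bla ME-180 cells in low-serum medium.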

For assay [19], the target named is Cytochrome P450 2D6 (Homo sapiens) (UniProt P10635). The experiment in a line: qHTS Assay for Inhibitors and Substrates of Cytochrome P450 2D6 (AID 891).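 Further: luciferin methyl ether substrate demethylated by CYP2D6 with NADPH regeneration; on the % scale 0 is the no-effect control and ±100 the full control effect; nearly all actives have a fitted effect of over 60% in size.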 Put shortly:
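Luminescent read-out of luciferin formed by 5 nM human CYP2D6 demethylating 30 uM Luciferin-ME EGE (Km level) over 60 min at room temperature after NADPH regeneration addition. Data normalized to full inhibition by 1.43 uM quinidine.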

Chain of Alpha-galactosidase A (Homo sapiens) (P06280 whole entry, looked up): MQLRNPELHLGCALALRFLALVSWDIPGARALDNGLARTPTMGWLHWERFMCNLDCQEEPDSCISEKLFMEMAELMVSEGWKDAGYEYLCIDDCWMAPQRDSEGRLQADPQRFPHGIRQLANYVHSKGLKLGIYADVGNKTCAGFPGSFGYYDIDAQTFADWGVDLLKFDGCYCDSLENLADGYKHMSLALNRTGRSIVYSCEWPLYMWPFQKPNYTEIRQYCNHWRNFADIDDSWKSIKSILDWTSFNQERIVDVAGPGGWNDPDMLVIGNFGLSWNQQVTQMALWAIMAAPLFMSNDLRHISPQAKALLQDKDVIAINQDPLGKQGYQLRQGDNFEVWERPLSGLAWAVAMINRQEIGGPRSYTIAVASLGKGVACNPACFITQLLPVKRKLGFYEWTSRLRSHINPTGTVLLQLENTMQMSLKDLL
Chain of 3',5'-cyclic-AMP phosphodiesterase 4B (Homo sapiens) (Q07343 whole entry, looked up): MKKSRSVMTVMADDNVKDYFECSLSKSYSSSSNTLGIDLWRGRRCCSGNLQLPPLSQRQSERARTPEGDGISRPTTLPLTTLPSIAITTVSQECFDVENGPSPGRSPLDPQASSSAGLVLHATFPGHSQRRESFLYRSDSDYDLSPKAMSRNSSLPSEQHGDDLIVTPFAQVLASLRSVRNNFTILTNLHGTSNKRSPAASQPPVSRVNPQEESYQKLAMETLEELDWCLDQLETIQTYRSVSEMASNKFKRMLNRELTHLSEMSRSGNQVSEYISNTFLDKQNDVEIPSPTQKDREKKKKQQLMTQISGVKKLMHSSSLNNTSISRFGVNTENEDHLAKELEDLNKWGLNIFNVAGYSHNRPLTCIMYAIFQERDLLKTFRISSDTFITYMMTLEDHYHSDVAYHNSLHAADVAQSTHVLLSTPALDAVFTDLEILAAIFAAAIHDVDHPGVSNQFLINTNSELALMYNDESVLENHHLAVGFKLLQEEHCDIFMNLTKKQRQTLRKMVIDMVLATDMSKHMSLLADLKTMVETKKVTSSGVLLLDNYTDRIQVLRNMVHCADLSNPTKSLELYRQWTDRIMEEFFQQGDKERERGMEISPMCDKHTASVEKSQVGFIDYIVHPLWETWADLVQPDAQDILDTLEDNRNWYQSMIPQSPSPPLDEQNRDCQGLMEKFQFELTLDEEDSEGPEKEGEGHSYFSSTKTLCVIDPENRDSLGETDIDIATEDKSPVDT
Chain of Glucocorticoid receptor (Homo sapiens) (P04150 whole entry, looked up, the tested form may be a part): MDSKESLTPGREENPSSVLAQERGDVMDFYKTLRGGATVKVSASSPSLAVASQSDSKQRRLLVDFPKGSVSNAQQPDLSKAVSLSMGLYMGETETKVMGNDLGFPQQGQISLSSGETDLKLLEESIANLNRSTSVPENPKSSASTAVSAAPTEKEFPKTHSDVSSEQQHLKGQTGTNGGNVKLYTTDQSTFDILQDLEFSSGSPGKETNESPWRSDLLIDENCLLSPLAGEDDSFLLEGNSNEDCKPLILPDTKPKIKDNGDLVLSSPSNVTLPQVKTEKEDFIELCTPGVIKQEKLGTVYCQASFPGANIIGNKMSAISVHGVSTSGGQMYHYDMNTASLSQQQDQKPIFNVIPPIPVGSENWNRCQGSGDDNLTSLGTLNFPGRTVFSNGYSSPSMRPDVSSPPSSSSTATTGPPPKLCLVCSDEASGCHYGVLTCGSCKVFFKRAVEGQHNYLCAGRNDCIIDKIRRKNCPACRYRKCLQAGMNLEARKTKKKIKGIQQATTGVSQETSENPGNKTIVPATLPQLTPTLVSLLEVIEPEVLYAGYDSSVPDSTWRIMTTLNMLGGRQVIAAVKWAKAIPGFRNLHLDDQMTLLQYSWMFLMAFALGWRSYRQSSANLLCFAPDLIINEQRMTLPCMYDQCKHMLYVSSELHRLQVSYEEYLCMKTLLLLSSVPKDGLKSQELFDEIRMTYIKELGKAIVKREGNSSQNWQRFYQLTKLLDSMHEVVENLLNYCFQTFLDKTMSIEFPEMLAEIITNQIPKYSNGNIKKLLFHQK
Chain of Muscarinic acetylcholine receptor M1 (Rattus norvegicus) (P08482 whole entry, looked up): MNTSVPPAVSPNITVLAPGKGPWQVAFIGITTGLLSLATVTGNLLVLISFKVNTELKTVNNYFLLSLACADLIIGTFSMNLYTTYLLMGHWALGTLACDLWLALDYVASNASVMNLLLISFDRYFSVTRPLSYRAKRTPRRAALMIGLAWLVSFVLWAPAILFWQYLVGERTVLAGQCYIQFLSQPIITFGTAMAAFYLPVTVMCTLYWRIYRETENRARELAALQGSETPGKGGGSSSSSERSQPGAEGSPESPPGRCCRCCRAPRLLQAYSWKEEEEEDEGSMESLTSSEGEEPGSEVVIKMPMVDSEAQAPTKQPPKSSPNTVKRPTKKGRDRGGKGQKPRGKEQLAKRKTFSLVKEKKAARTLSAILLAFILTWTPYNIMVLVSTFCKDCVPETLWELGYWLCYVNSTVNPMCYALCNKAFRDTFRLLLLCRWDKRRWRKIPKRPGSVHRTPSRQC
Chain of Pyruvate kinase (Leishmania mexicana) (Q27686 2-499 E452W): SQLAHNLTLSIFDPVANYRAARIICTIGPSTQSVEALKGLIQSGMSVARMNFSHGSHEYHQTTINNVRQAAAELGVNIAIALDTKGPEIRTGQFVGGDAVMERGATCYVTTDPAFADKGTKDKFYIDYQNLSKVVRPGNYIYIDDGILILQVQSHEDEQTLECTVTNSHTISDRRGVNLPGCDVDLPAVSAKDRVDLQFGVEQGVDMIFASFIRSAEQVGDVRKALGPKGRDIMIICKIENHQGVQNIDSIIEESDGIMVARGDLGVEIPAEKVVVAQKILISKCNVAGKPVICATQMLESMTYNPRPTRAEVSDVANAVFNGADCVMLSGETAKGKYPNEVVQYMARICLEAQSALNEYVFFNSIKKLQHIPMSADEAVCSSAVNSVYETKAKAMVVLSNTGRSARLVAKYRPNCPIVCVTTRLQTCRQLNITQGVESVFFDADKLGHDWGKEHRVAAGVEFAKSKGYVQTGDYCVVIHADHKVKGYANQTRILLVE
Chain of Cytochrome P450 1A2 (Homo sapiens) (P05177 whole entry, looked up): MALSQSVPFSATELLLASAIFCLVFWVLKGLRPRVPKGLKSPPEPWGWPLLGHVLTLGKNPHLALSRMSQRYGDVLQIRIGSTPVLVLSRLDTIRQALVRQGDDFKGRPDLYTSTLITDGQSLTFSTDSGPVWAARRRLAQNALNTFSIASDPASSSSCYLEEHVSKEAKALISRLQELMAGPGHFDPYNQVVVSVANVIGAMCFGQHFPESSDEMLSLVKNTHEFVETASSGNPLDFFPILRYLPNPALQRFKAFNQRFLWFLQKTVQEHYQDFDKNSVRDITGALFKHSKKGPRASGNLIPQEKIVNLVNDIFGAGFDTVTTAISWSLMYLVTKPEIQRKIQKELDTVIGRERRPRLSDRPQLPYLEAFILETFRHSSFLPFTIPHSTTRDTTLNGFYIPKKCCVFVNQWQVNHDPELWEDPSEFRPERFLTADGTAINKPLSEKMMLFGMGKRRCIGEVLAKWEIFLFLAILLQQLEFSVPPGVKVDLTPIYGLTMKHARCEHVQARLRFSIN
Chain of Cytochrome P450 3A4 (Homo sapiens) (P08684 whole entry, looked up): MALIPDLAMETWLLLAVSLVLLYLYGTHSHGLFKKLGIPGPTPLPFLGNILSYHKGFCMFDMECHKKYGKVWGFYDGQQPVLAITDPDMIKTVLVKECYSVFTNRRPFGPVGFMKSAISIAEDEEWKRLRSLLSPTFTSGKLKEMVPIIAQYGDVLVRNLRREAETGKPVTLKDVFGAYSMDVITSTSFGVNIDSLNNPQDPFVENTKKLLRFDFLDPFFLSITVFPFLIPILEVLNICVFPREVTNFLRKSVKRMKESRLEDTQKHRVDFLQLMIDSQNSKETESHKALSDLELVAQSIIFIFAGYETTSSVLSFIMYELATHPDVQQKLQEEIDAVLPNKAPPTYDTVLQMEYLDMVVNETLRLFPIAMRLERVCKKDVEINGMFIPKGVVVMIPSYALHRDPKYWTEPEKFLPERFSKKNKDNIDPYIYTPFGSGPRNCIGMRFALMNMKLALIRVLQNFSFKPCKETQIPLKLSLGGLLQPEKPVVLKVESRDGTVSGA
Chain of Cytochrome P450 2D6 (Homo sapiens) (P10635 whole entry, looked up): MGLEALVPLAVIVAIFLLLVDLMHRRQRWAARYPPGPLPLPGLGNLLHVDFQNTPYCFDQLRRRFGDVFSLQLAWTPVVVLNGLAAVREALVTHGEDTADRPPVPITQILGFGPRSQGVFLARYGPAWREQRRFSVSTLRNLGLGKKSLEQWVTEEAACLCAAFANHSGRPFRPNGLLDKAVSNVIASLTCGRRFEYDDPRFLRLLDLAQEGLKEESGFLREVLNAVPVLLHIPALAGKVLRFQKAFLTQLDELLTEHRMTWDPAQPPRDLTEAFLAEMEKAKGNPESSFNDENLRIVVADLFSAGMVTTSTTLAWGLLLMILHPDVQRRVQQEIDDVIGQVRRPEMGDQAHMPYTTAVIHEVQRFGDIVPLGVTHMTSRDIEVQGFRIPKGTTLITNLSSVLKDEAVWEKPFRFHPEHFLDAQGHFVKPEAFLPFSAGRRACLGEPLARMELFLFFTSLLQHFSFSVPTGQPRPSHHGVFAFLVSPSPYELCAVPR
Chain of Pyruvate kinase PKM (Homo sapiens) (P14618 whole entry, looked up): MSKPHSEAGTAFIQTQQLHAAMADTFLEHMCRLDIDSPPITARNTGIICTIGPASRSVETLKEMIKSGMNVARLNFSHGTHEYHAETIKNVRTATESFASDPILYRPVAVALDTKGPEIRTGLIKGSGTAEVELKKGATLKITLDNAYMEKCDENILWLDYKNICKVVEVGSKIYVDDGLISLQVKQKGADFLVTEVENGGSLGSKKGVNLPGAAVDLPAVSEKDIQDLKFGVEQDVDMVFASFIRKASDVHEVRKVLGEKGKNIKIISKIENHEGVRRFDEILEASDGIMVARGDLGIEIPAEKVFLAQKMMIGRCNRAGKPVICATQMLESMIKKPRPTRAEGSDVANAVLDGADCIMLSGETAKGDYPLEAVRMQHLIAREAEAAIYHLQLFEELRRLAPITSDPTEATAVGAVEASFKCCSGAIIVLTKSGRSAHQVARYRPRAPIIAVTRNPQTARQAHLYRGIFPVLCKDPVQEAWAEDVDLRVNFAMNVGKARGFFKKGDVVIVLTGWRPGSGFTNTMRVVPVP

Turning to `Nc1nc(Cl)nc2c1ncn2[C@@H]1O[C@@H](CO)[C@@H](O)[C@H]1O`, the activity change, negative = inhibition is -7.62% [at 38 µM] in [1] and 2.55% [at 38 µM] in assay [3]. Moreover, the Potency entry in assay [2], in assay [7], in [8] and in assay [11] was “inactive” each time. The activity, negative = inhibition in assay [4] is 7.39% [at 38 µM]. The Potency in assay [5] and in assay [6] was above 46 µM each time. For the same molecule, the call in assay [9] and in assay [10] was inactive.
On to `O=c1[nH]c2[nH]c(=S)[nH]c(=S)c2[nH]1`, for which the activity change, negative = inhibition is -13.3% in [1] and -1.66% in assay [3]. Further, the Potency is 3.98 µM (active) in assay [2], above 46 µM in [5], above 9.22 µM in assay [6] and 0.631 µM (active) in assay [13]. Also, in assay [4], the activity, negative = inhibition is 15.5%. The Potency entry in assay [7] and in assay [12] was “inactive” throughout.
On to `Nc1ncnc2c1ncn2[C@@H]1CCCO1`, for which the activity change, negative = inhibition is 2.44% [at 38 µM] in assay [1] and -4.45% [at 38 µM] in assay [3]. In addition, the Potency result in assay [2], in assay [7], in assay [12], in assay [8] and in [11] was “inactive” in each case. Also, the activity, negative = inhibition in [4] was -7.91% [at 38 µM]. Also, the Potency in assay [5] and in [6] was above 46 µM each time. The molecule was classed as inactive in [14], in [9], in assay [15] and in assay [10].
For `Nc1ncnc2c1ncn2[C@@H]1O[C@@H](C(=O)NC2CC2)[C@H](O)[C@@H]1O`, the activity change, negative = inhibition was -9.63% [at 38 µM] in [1] and -15.3% [at 38 µM] in [3]. For the same molecule, the Potency entry in [2], in [7], in assay [16], in [17], in assay [8] and in assay [11] was “inactive” throughout. In addition, the activity, negative = inhibition in assay [4] was -7% [at 38 µM]. The Potency in [5] and in assay [6] was above 46 µM in each case. Further, the molecule was called inactive in assay [14], in assay [9] and in assay [10].
Take `Cc1ccccc1N1CCN(S(=O)(=O)C[C@@]23CC[C@H](C[C@H]2NC(=O)[C@@H](N)CCS(C)(=O)=O)C3(C)C)CC1`: the activity change, negative = inhibition in assay [1] is 28.6% [at 38 µM]; in assay [3], 14% [at 38 µM]. Moreover, the Potency result in [2], in [7], in assay [12], in assay [16], in [18] and in [17] was “inactive” each time. Further, the Potency entry in [8] and in [11] was “inactive” each time. The activity, negative = inhibition in [4] was -9.73% [at 38 µM]. For the same molecule, the Potency in assay [5] and in [6] was above 46 µM each time. The call in assay [14], in assay [9] and in assay [10] was inactive.
Take `CC1=C(\C=C/C(C)=C/C=C\C(C)=C\C(=O)Nc2ccc(O)cc2)C(C)(C)CCC1`: the activity change, negative = inhibition in [1] is -16.4% [at 38 µM]; in assay [3], -17.1% [at 38 µM]. Further, the Potency result in [2], in [7], in assay [12] and in assay [19] was “inactive” throughout. The activity, negative = inhibition in assay [4] was -11.2% [at 38 µM]. For the same molecule, the Potency in [5] and in [6] was above 46 µM throughout.

The values are drawn from PubChem BioAssay (NCATS).
